Results reported in PubChem BioAssay.
Calls of active or inactive are those of the source.

How the values were obtained:
[1] = E. coli DRC41 culture turbidity changes, primary screen, E. coli filamentation inducer project, strain DRC41, OD650, 48 h (AID 1152);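 further: E. coli MC1000 strain DRC41 lacking acrAB efflux pump and sulA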; conditions: E. coli DRC41 (acrAB sulA), higher = more signal, called active from +8 up or from −8 down
[2] = small-molecule binders of probe aLefty1, primary screen, biochemical, small-molecule microarray, 635/667 nm fluorescence (AID 1153); conditions: higher = more signal;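 further: score merges spot fluorescence with signal-to-noise ratio from the scanned slide images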
[3] = PSAC antagonists in infected red cells, primary screen, cell-based, P. falciparum Indochina, OD700, 1 h (AID 1154); conditions: P. falciparum Indochina infected RBC osmotic lysis, higher = more signal, called active from +8 up or from −8 down
[4] = PSAC antagonists in infected red cells, primary screen, cell-based, P. falciparum Indochina, OD700, 2 h (AID 1155);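 further: lysis reports solute entry through the parasite surface anion channel PSAC; channel blockers reduce lysis of infected cells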; conditions: P. falciparum Indochina infected erythrocytes, osmotic lysis OD700; higher = more signal, called active from +8 up or from −8 down
[5] = osmotic lysis modulators in infected erythrocytes, primary screen, PSAC antagonist project, cell-based, P. falciparum Indochina, OD700, 3 h (AID 1156); conditions: higher = more signal, called active from +8 up or from −8 down
[6] = PSAC antagonists in infected red cells, primary screen, cell-based, P. falciparum Indochina, OD700, 18 h (AID 1157); conditions: P. falciparum Indochina infected erythrocytes, osmotic lysis OD700, 18 h; higher = more signal, called active from +8 up or from −8 down
[7] = modulators of S6 phosphorylation in cells, primary screen, cell-based, A549, cytoblot, luminescence, serum-stimulated (AID 1158); conditions: A549 phospho-S6 cytoblot, 5 h, higher = more signal;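 further: serum-stimulated A549 lung adenocarcinoma cells; signal is phosphorylated S6 detected by cytoblot immunostaining with HRP secondary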
[8] = biological target: NADPH oxidase 2 (Homo sapiens) (UniProt P04839); assay: NOX2-dependent H2O2 signal modulators, primary screen, NOX inhibitor project, cell-based, HEK293-NOX2, PMA-stimulated, Amplex Red fluorescence (AID 1159); conditions: 45 min, higher = more signal, called active from +8 up or from −8 down; further: test concentration not given here
NADPH oxidase 2 (Homo sapiens), sequence (P04839 whole entry, looked up): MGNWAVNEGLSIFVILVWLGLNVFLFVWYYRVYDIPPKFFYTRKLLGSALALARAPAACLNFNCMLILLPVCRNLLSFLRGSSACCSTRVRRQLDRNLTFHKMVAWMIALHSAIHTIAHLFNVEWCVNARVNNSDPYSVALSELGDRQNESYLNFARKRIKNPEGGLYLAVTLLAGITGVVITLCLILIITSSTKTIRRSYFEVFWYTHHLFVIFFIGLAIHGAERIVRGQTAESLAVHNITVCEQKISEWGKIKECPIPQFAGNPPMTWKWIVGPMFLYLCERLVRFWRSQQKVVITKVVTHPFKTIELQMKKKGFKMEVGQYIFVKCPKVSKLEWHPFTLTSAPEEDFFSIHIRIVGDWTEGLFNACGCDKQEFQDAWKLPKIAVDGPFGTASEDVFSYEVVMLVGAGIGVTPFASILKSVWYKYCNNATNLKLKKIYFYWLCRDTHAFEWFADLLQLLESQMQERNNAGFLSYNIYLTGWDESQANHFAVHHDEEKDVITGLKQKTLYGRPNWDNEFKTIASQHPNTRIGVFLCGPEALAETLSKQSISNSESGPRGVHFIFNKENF

[9] = biological target: NADPH oxidase 4 (Homo sapiens) (UniProt Q9NPH5); assay: NOX4-dependent H2O2 signal modulators, primary screen, NOX inhibitor project, cell-based, HEK293-NOX4, tetracycline-induced, Amplex Red fluorescence (AID 1160); conditions: 45 min, higher = more signal, called active from +8 up or from −8 down
NADPH oxidase 4 (Homo sapiens), sequence (Q9NPH5 whole entry, looked up): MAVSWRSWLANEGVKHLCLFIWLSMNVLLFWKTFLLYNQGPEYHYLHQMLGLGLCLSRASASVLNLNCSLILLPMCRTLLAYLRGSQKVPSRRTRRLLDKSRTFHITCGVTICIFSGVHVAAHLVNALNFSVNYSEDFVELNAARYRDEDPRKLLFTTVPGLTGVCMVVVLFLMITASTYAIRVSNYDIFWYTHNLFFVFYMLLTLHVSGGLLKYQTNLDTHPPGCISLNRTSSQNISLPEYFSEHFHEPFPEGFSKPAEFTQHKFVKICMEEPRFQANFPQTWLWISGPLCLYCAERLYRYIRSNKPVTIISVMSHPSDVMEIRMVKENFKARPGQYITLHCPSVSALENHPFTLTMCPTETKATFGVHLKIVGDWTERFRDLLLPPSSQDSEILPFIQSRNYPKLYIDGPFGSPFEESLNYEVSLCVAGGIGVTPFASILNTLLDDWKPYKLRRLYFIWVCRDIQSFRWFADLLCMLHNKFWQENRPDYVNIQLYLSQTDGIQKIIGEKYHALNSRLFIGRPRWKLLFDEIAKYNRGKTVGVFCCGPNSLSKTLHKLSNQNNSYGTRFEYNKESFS

[10] = biological target: NADPH oxidase 5 (Homo sapiens) (UniProt Q96PH1); assay: NOX5-dependent H2O2 signal modulators, primary screen, NOX inhibitor project, cell-based, HEK293-NOX5, Amplex Red fluorescence (AID 1161); conditions: HEK293-NOX5, ionomycin, 45 min, higher = more signal
NADPH oxidase 5 (Homo sapiens), sequence (Q96PH1 whole entry, looked up): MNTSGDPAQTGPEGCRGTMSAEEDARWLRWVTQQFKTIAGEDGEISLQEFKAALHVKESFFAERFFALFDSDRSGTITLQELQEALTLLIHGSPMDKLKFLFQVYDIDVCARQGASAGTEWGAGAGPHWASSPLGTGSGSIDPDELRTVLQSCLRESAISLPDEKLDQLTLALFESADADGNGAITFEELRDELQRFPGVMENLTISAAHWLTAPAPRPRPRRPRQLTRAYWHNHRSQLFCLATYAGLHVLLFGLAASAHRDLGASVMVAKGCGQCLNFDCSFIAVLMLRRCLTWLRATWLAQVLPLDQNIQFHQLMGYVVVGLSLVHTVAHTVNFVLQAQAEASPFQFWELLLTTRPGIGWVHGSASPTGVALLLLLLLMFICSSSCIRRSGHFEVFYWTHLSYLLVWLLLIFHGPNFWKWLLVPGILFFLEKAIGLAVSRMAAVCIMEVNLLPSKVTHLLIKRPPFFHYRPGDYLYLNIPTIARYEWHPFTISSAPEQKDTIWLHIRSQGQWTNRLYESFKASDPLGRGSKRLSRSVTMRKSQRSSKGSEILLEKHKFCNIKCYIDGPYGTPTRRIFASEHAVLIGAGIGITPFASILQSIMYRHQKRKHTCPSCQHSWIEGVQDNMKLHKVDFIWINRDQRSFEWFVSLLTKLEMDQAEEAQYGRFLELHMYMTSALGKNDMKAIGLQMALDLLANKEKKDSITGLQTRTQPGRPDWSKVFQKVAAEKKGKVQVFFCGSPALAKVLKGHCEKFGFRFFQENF

Structure (SMILES) | z-score [1] | composite z-score [2] | z-score [3] | z-score [4] | z-score [5] | z-score [6] | z-score [7] | z-score [8] | z-score [9] | z-score [10]
C#CCCCON=C1C[C@@H](O)[C@@H](O)[C@@H]2[C@@H]3C(=O)N(c4ccc(F)cc4F)C(=O)[C@@H]3CC[C@H]12 | -1.41 (inactive) | -0.193 | 1.04 (inactive) | -1.22 (inactive) | 1.13 (inactive) | -1.41 (inactive) | 0.27 | -0.76 (inactive) | 0.615 (inactive) | 0.306
CON=CC[C@@H]1C=C[C@H](OC(C)=O)[C@@H](COC(C)=O)O1 | -2.1 (inactive) | 0.171 | 0.0262 (inactive) | 0.0956 (inactive) | -0.833 (inactive) | 0.245 (inactive) | -0.841 | 0.0851 (inactive) | -0.0561 (inactive) | -0.107
COC(=O)CC=C[C@H](C)[C@@H](OCc1cccc(Br)c1)[C@@H](C)[C@H](OC)C1CCCCC1 | -0.533 (inactive) | -0.333 | 1.82 (inactive) | 0.675 (inactive) | -0.0293 (inactive) | 0.686 (inactive) | 0.433 | -0.453 (inactive) | 0.286 (inactive) | 0.664
COc1ccc(O[C@H]2C=C[C@@H](c3ccccc3)O[C@@H]2CON=C2[C@H]3CCn4c(=O)n(-c5ccccc5)c(=O)n4[C@H]3[C@H](O)[C@@H]3O[C@H]23)cc1 | -0.402 (inactive) | -0.012 | 8.37 (active) | 1.25 (inactive) | 0.671 (inactive) | 0.858 (inactive) | -0.511 | -1.37 (inactive) | -0.132 (inactive) | -0.17
C[C@H]1CC[C@H]2C(=O)O[C@H](COc3ccc(C(C)(C)C)cc3)CN2[C@@H]1c1ccc(Br)cc1 | -0.421 (inactive) | -0.412 | 0.683 (inactive) | 0.237 (inactive) | -0.889 (inactive) | 0.465 (inactive) | -0.338 | 0.215 (inactive) | 0.644 (inactive) | 0.974
CO[C@H]1COC(=O)CC=C[C@H](C)COC(=O)[C@@H](C)NC(=O)CC=C[C@@H]1C | -0.447 (inactive) | 0.0669 | -0.499 (inactive) | -1.13 (inactive) | 0.475 (inactive) | -2.08 (inactive) | 1.27 | 0.157 (inactive) | 0.148 (inactive) | -0.0359
CCc1cc2c(nc1CC)CCN(CCC(C)=NO[C@H](C)c1cn([C@H](CO)Cc3ccccc3)nn1)C2 | -0.266 (inactive) | 0.832 | 4.7 (inactive) | 1.3 (inactive) | 1.84 (inactive) | 0.514 (inactive) | 0.917 | -0.221 (inactive) | -0.461 (inactive) | 2.32
CC(CCC(=O)OC[C@H]1O[C@H](C#Cc2ccccc2)C=C[C@@H]1Oc1ccc(C)cc1)=NO[C@H](C)c1cn([C@H](CO)Cc2ccccc2)nn1 | -0.757 (inactive) | -0.243 | 14.6 (active) | 2.79 (inactive) | 1.47 (inactive) | 1 (inactive) | -1.01 | -1.26 (inactive) | 0.432 (inactive) | 0.32
COC(=O)CC=C[C@@H](C)[C@@H](C=NOC(C)CN1CCCc2nc(C)c(C)cc21)OC (stereo not given in full) | -0.4 (inactive) | -0.202 | 0.378 (inactive) | 0.633 (inactive) | -0.17 (inactive) | 0.538 (inactive) | -0.77 | -0.0618 (inactive) | -0.14 (inactive) | 0.372
CC(CCN1CCc2nc(-c3ccccc3)c(-c3ccccc3)cc2C1)=NOC[C@@H](O)COCc1ccco1 | 1.17 (inactive) | -0.101 | 3.04 (inactive) | 0.369 (inactive) | 0.686 (inactive) | 0.195 (inactive) | 0.615 | -0.636 (inactive) | -0.00269 (inactive) | -0.624
COC(=O)[C@H](C)NC(=O)CCC1CC(OC(=O)NCc2ccc3c(c2)OCO3)CC2(CCCC(COC(=O)NCC(c3ccccc3)c3ccccc3)O2)O1 (stereo not given in full) | 0.246 (inactive) | -0.0969 | 17.6 (active) | 4.8 (inactive) | 1.34 (inactive) | -0.685 (inactive) | 3.66 | -1.25 (inactive) | -1.5 (inactive) | -3.77
CC(CCN1CCCc2nc(C)c(C)cc21)=NOC(C)CN1CCCCc2nc(C)c(C)cc21 (stereo not given) | -0.702 (inactive) | 0.123 | 2.12 (inactive) | 0.193 (inactive) | 0.564 (inactive) | 0.415 (inactive) | -0.775 | -0.397 (inactive) | -1.71 (inactive) | -0.496
COc1ccc(C#C[C@@H]2C=C[C@H](OC(C)=O)[C@@H](COC(C)=O)O2)cc1 | 0.381 (inactive) | -0.193 | 1.96 (inactive) | 0.141 (inactive) | -0.544 (inactive) | -0.0979 (inactive) | -0.394 | 1.38 (inactive) | 0.59 (inactive) | 0.89
